Screening data deposited in PubChem BioAssay by National Center for Advancing Translational Sciences (NCATS).
L3MBTL1 inh: L3MBTL1 (human) inhibition | Potency, µM (series often up to 57.1 µM), most hits filed as inhibitors | Q9Y468 | AlphaScreen L3MBTL1–H3K9me1 peptide binding | 230,000 compounds, 0.66% hits; also: nearly all actives have a fitted effect of over 60% in size
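AlphaScreen proximity signal between nickel-chelate acceptor and streptavidin donor beads (final 10 ug/mL) reports binding of 50 nM L3MBTL1 to 75 nM biotin-H3 K9me1 peptide; complex incubated with compounds 30 min at room temperature; cefsulodin titration as control.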
G9a block: G9a (human) methyltransferase inhibition; Q96KQ7; G9a H3K9 monomethylation, AlphaScreen, 2 h; Potency, µM (titrated, usually from 102 µM), hits mostly inhibitors; 350,000 compounds, 8.8% hits; AID 504332; also: nearly all actives have a fitted effect of over 75% in size
Target sequence (Q96KQ7 913-1193 limits assumed): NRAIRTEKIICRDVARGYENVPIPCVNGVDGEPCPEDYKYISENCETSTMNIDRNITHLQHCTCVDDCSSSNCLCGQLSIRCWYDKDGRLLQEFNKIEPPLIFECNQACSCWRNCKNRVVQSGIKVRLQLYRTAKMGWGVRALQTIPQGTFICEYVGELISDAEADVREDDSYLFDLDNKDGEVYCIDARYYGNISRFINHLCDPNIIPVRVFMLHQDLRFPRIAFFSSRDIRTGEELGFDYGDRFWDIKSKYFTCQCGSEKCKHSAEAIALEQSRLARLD
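Chemiluminescent proximity detection of H3K9 monomethylation, read after 10 min bead incubation in the dark. Reaction: 20 nM G9a, 500 nM biotin-H3K9 peptide, 20 uM SAM cofactor, 2 h, room temperature, following 15 min enzyme-compound preincubation.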
Sfp PPTase inh: inhibitors of Bacillus subtilis Sfp phosphopantetheinyl transferase; AID 1490; Q9F4F7; 310,000 compounds, 3.5% hits; Potency, µM, usual class: inhibitors; Biochemical Sfp PPTase activity, qHTS;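 also: the enzyme is Sfp with the accession as filed and its product quenches rhodamine fluorescence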
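Step 1, compound plus 15 nM Sfp-PPTase, 15 min, room temperature. Step 2, add rhodamine-CoA (5 uM) and BHQ-2-YbbR (12.5 uM). Step 3, read 525/598 nm fluorescence at 0 and 30 min.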
JMJD2A Tudor inh: inhibitors of human JMJD2A Tudor domain. O75164. AlphaScreen JMJD2A-Tudor / H3K4me3 peptide binding. Potency, µM (doses to about 114 µM), usual class: inhibitors. 390,000 compounds, 4.4% hits; also: nearly all actives have a fitted effect of over 50% in size
HP1b chromo inh: inhibitors of HP1-beta chromodomain binding to methylated histone tails; P83916; AlphaScreen HP1-beta / biotin-H3K9me3 peptide binding; Potency, µM (top dose mostly 114 µM), usual class: inhibitors; 390,000 compounds, 0.56% hits; AID 540317; also: nearly all actives have a fitted effect of over 70% in size
Target sequence (P83916 whole entry, looked up): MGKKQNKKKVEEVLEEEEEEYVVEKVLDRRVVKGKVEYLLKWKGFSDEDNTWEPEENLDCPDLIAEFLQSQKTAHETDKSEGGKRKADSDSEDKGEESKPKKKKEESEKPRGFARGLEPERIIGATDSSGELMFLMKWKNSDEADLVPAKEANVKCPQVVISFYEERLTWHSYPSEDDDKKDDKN
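Compound inhibition of the preformed complex between 50 nM HP1-beta and 50 nM biotinylated H3K9me3 peptide was read by AlphaScreen. Buffer was PBS pH 7.4 with 0.01% Tween-20. Incubations ran 30 min at room temperature, with 10 ug/mL donor/acceptor beads.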
BAZ2B block: blocks human BAZ2B. Q9UIF8. AlphaScreen BAZ2B-H3K14Ac peptide displacement. Potency, µM (doses to about 114 µM), actives largely listed as inhibitors. 360,000 compounds, 4.4% hits. AID 504333; also: nearly all actives have a fitted effect of over 60% in size
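BAZ2B 50 nM plus b-H3(5-23)K14Ac 50 nM, PBS pH 7.4/0.01% Tween-20, 30 min RT; compound added (max 110 uM), 30 min RT; streptavidin donor/Ni-chelate acceptor beads 10 ug/mL final, 20 min dark; AlphaScreen read.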
Numbers stand for hits; n = inactive; u = inconclusive; x = no result given; ! = not confirmed by another sample; [ ] = remark or other dose. Sampled rows, rich in hits. Any-hit rate of the full collection: about 12%. Calls follow the shape of the dose curve; as a rule, active = well fitted curve in the direction sought with a large enough effect; inconclusive = small, poorly fitted or top-dose-only effect, or another doubt; inactive = no such curve, though single readings can be large; an effect the other way counts as inactive or inconclusive.

SMILES | L3MBTL1 inh | G9a block | Sfp PPTase inh | JMJD2A Tudor inh | HP1b chromo inh | BAZ2B block
N[C@@H](Cc1c[nH]c2ccccc12)C(=O)O | x | 8.44µM! | u | x | x | 50.1µM
COc1ccc(NC(=S)NNc2ccc(C(=O)O)cc2)cc1 | x | 79.4µM | n | n | u | n
CN(C)c1ncnc2ccc(-c3ccccc3C#N)cc12 | x | x | n | x | x | x
Cc1cccc2sc(NNC(=O)c3cc(=O)c4ccccc4o3)nc12 | n | x | 44.7µM | u | n | 44.7µM
COc1ccc(-c2cc3ccc(O)c(CN4CCCCC4C)c3oc2=O)cc1OC (stereo not given) | x | n | x | n | n | n
Cc1cc(=O)[nH]c(SCC(=O)c2ccccc2)c1C#N | n | u | 20µM | n | n | n
CCCCN(C(=O)C1CC(=O)N(CCc2ccc(OC)c(OC)c2)C1)c1c(N)n(CCCC)c(=O)[nH]c1=O (stereo not given) | n | 15.8µM | x | n | n | n
Cc1nn(-c2ccccc2)c(OC(=O)C(C)C)c1Sc1ccccc1 | x | 1.6µM | x | u | n | n
CCOc1ccc(-c2cn3c(n2)sc2cc(C(=O)NCCc4ccc(OC)c(OC)c4)ccc23)cc1 | x | n | x | n | n | n
Nc1nc2ccccc2n1C(=O)c1ccccc1 | n | x | n | n | n | 79µM
CCCC(CC)Sc1nc2c([nH]1)c(=S)n(C)c(=O)n2C (stereo not given) | x | x | x | u | n | x
CC(/C=C/c1ccco1)=N/NC(=O)c1ccccc1Cl | n | u | 35µM | n | n | n
CC(C)N=C1NN=C(c2cccs2)CS1 | x | 20µM | n | n | n | n
C=C(C(=O)OC)C(NC(=O)OC)c1ccccc1 (stereo not given) | x | x | n | x | x | x
Cc1oc2c(c1C(=O)NCCCC(=O)O)CCCC2 | x | n | n | n | n | u
CCOC(=O)c1c(NC(=O)c2cccs2)sc2c1CCN(C(=O)OCC)C2 | n[11.4 µM] | n | u | n | n | n
Cc1cccc(Cn2c(SCc3ccc(C(=O)N4CCCCCC4)cc3)nc3ccncc32)c1 | x | n | x | n | n | n
CCCCN(C)S(=O)(=O)c1ccc(C(=O)N(CCN(C)C)c2nc3ccc(C)cc3s2)cc1 | n | 40µM | n | u | n | u
Cc1ccnc(SCC(=O)Nc2sccc2C#N)n1 | x | n | n | n | n | 50.1µM
CC[n+]1ccc(C)c2cc(SC(F)(F)F)ccc21 | x | 7.94µM | n | n | n | n
Cc1ccc(Sc2ccc(N3CCCC(C(=O)Nc4ccc(F)cc4)C3)nn2)cc1 (stereo not given) | x | n | x | n | n | n
Cn1cnc([N+](=O)[O-])c1Oc1ccc2ccccc2c1 | n | 50µM | n | n | n | n
COc1ccc(Cl)cc1NC(=O)Cn1cc2c(n1)CCC(C)C2 (stereo not given) | x | n | x | n | n | n
N#Cc1cccc(NC(=O)CSc2sc3c(O)cc(=O)[nH]c3c2C#N)c1 | x | u | u | u | n | u
CCOC(=O)c1c(NC(=O)c2cc(C(C)C)on2)sc(C)c1C | x | 20µM | x | n | n | n
SMILES | L3MBTL1 inh | G9a block | Sfp PPTase inh | JMJD2A Tudor inh | HP1b chromo inh | BAZ2B block
O=C(O)c1csc(-c2cccs2)n1 | n | 79µM | n | n | n | n
CCOc1ccc(N2C(=O)CC(NCc3ccc(S(N)(=O)=O)cc3)C2=O)cc1 (stereo not given) | x | n | n | n[11.4 µM] | n | n
O=C(Cn1ncc2c([nH]c3ccccc32)c1=O)Nc1cc(F)ccc1F | x | n | x | n | n | n
Cc1cccc(C)c1NC(=O)Cn1c(=O)n(Cc2ccc3c(c2)OCO3)c(=O)c2oc3ccccc3c21 | x | n | x | n | n | n
CCn1c(CN2CCCCC2)nc2cc(NC(=O)COc3ccc([N+](=O)[O-])cc3)ccc21 | x | n | x | n | n | u
CCCN(Cc1cccs1)C(=O)Nc1ccc(F)c(Cl)c1 | x | n | x | n | n | n
NC(Cc1ccccc1)C(O)c1ccco1 (stereo not given) | x | x | n | n | n | x
CCCCC(=O)Nc1ccc(NCc2ccc(C)s2)cc1 | x | 50µM | n | u | n | n
COc1ccc2c(c1)O[C@H](c1ccc3c(c1)OCO3)[C@@H](OC(=O)Nc1cc(OC)c(OC)c(OC)c1)C2=O | n | 50µM | n | x | x | u
O=C1Nc2ccccc2Nc2ccccc21 | x | 14µM | n | 50µM | n | u
COc1ccc(OC)c(C2CC(=O)NC(SC)=C2C#N)c1 (stereo not given) | n | u | n | n | n | n
CCCC/C=C/[C@H](c1ccccc1)[C@H](CO)Cc1ccc2ccccc2c1 | x | x | n | n | n | x
CCOC(=O)c1c(NC(=O)COc2ccccc2)sc(C(C)=O)c1C | x | 12.6µM | x | n | u | n
Cn1c(C(O)c2ccc3c(c2)OCO3)nc2ccccc21 (stereo not given) | n[11.4 µM] | n[12.7 µM] | n | n | n | n
O=C(CN1C(=O)/C(=C/c2ccccc2)SC1=S)Nc1ncc(Cc2ccccc2)s1 | x | 50µM | n | n | n | n
